Assay in all cases: PBM; 200 nM protein, PBS
What all share (settings): dsDNA, one strand shown

Experiment [1] has as its target HOXB4 (Homo sapiens, UniProt P17483 148-234).
The target of experiment [2] is SHOX (Homo sapiens, UniProt O15266 103-189).
In experiment [3] the target is HOXB4 (Homo sapiens, UniProt P17483 148-234, V174I).
For experiment [4], the target named is T1, NKX2-6 (Homo sapiens, UniProt A6NCS4 118-204).
T1 sequence: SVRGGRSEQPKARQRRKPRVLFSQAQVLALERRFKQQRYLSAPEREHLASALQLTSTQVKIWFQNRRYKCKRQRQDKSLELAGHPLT

Experiment [5] deals with SHOX (Homo sapiens, UniProt O15266 103-189, R173C).
Chain of SHOX (Homo sapiens, UniProt O15266 103-189, R173C) (O15266 103-189 R173C): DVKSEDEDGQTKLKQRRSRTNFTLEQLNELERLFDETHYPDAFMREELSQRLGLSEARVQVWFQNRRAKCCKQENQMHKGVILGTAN
Experiment [6] has as its target T2, NKX2-6 (Homo sapiens, UniProt A6NCS4 118-204, F151L).
T2 sequence: T1 sequence with F34L

In experiment [7] the target is CRX (Homo sapiens, UniProt O43186 26-111).
Chain of CRX (Homo sapiens, UniProt O43186 26-111) (O43186 26-111): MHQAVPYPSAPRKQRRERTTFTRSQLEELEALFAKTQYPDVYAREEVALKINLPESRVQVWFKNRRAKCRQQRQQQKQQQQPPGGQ
For experiment [8], the target named is HOXA4 (Homo sapiens, UniProt Q00056 201-287, W262R).
Chain of HOXA4 (Homo sapiens, UniProt Q00056 201-287, W262R) (Q00056 201-287 W262R): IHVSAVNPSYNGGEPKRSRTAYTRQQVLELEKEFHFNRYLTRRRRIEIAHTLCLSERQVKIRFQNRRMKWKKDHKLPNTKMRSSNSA
In experiment [9] the target is HOXA2 (Homo sapiens, UniProt O43364 129-215, R185T).
Chain of HOXA2 (Homo sapiens, UniProt O43364 129-215, R185T) (O43364 129-215 R185T): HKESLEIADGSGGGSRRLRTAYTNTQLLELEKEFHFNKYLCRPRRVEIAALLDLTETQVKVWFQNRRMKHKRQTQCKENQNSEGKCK
Experiment [10] concerns the target HOXA4 (Homo sapiens, UniProt Q00056 201-287, R217L).
Experiment [11] concerns the target CRX (Homo sapiens, UniProt O43186 26-111, E42D).
In experiment [12] the target is HOXA2 (Homo sapiens, UniProt O43364 129-215, R185K).
Chain of HOXA2 (Homo sapiens, UniProt O43364 129-215, R185K) (O43364 129-215 R185K): as the sequence (O43364 129-215 R185T) above, with T57K counted along it
For experiment [13], the target named is HOXA4 (Homo sapiens, UniProt Q00056 201-287).
Chain of HOXA4 (Homo sapiens, UniProt Q00056 201-287) (Q00056 201-287): as the sequence (Q00056 201-287 W262R) above, with R62W counted along it
In experiment [14] the target is VAX1 (Homo sapiens, UniProt Q5SQQ9 86-172).
Chain of VAX1 (Homo sapiens, UniProt Q5SQQ9 86-172) (Q5SQQ9 86-172): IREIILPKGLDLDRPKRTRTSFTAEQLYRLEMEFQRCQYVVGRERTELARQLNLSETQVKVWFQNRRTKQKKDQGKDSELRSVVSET
Experiment [15] concerns the target VAX1 (Homo sapiens, UniProt Q5SQQ9 86-172, T142I).
For experiment [16], the target named is HOXA2 (Homo sapiens, UniProt O43364 129-215, Y150S).
Chain of HOXA2 (Homo sapiens, UniProt O43364 129-215, Y150S) (O43364 129-215 Y150S): as the sequence (O43364 129-215 R185T) above, with Y22S, T57R counted along it
The target of experiment [17] is CRX (Homo sapiens, UniProt O43186 26-111, R41L).
Chain of CRX (Homo sapiens, UniProt O43186 26-111, R41L) (O43186 26-111 R41L): as the sequence (O43186 26-111) above, with R16L counted along it
The target in experiment [18] is HOXA4 (Homo sapiens, UniProt Q00056 201-287, W262F).
Chain of HOXA4 (Homo sapiens, UniProt Q00056 201-287, W262F) (Q00056 201-287 W262F): as the sequence (Q00056 201-287 W262R) above, with R62F counted along it
Experiment [19] has as its target HOXA2 (Homo sapiens, UniProt O43364 129-215).
Experiment [20] addresses VAX1 (Homo sapiens, UniProt Q5SQQ9 86-172, K157R).
Experiment [21] deals with T3, VENTX (Homo sapiens, UniProt O95231 78-163, R121Q).
T3 sequence: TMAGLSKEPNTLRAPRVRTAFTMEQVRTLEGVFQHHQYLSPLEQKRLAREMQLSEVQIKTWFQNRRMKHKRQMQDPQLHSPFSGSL

Experiment [22] concerns the target T4, VENTX (Homo sapiens, UniProt O95231 78-163).
T4 sequence: T3 sequence with Q44R

Experiment [23] concerns the target T5, VENTX (Homo sapiens, UniProt O95231 78-163, Y115F).
T5 sequence: T3 sequence with Y38F, Q44R

The target in experiment [24] is HESX1 (Homo sapiens, UniProt Q9UBX0 95-180, R165K).
Chain of HESX1 (Homo sapiens, UniProt Q9UBX0 95-180, R165K) (Q9UBX0 95-180 R165K): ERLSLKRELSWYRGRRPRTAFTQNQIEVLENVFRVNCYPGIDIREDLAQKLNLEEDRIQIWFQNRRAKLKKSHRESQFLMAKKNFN
The target in experiment [25] is HESX1 (Homo sapiens, UniProt Q9UBX0 95-180).
Chain of HESX1 (Homo sapiens, UniProt Q9UBX0 95-180) (Q9UBX0 95-180): as the sequence (Q9UBX0 95-180 R165K) above, with K71R counted along it
The target of experiment [26] is HESX1 (Homo sapiens, UniProt Q9UBX0 95-180, R109Q).
Chain of HESX1 (Homo sapiens, UniProt Q9UBX0 95-180, R109Q) (Q9UBX0 95-180 R109Q): as the sequence (Q9UBX0 95-180 R165K) above, with R15Q, K71R counted along it
The target of experiment [27] is HESX1 (Homo sapiens, UniProt Q9UBX0 95-180, F115L).
Chain of HESX1 (Homo sapiens, UniProt Q9UBX0 95-180, F115L) (Q9UBX0 95-180 F115L): as the sequence (Q9UBX0 95-180 R165K) above, with F21L, K71R counted along it
The target in experiment [28] is HOXA7 (Homo sapiens, UniProt P31268 116-202).
Chain of HOXA7 (Homo sapiens, UniProt P31268 116-202) (P31268 116-202): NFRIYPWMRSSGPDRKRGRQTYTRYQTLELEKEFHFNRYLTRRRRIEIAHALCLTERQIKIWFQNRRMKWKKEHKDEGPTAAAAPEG
Experiment [29] addresses PRRX1 (Homo sapiens, UniProt P54821 80-166, F113S).
The target of experiment [30] is HOXB6 (Homo sapiens, UniProt P17509 132-218, K202E).
Chain of HOXB6 (Homo sapiens, UniProt P17509 132-218, K202E) (P17509 132-218 K202E): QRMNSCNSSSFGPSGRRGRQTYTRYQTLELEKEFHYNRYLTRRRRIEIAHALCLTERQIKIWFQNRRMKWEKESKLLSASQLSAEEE
The target in experiment [31] is HOXA7 (Homo sapiens, UniProt P31268 116-202, W177C).
Chain of HOXA7 (Homo sapiens, UniProt P31268 116-202, W177C) (P31268 116-202 W177C): as the sequence (P31268 116-202) above, with W62C counted along it
The target of experiment [32] is PRRX1 (Homo sapiens, UniProt P54821 80-166).
Chain of PRRX1 (Homo sapiens, UniProt P54821 80-166) (P54821 80-166): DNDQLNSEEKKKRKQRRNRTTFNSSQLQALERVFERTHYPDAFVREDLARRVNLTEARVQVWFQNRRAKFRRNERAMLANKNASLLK
In experiment [33] the target is HOXB6 (Homo sapiens, UniProt P17509 132-218).
Chain of HOXB6 (Homo sapiens, UniProt P17509 132-218) (P17509 132-218): as the sequence (P17509 132-218 K202E) above, with E71K counted along it

Where a chain is given by its changes, count along the chain named.

Chain of HOXB4 (Homo sapiens, UniProt P17483 148-234) (P17483 148-234): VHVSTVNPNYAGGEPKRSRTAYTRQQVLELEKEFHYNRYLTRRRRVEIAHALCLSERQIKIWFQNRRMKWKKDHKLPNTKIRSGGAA
Chain of SHOX (Homo sapiens, UniProt O15266 103-189) (O15266 103-189): as the sequence (O15266 103-189 R173C) above, with C71R counted along it
Chain of HOXA2 (Homo sapiens, UniProt O43364 129-215) (O43364 129-215): as the sequence (O43364 129-215 R185T) above, with T57R counted along it
Chain of HOXB4 (Homo sapiens, UniProt P17483 148-234, V174I) (P17483 148-234 V174I): as the sequence (P17483 148-234) above, with V27I counted along it
Chain of HOXA4 (Homo sapiens, UniProt Q00056 201-287, R217L) (Q00056 201-287 R217L): as the sequence (Q00056 201-287 W262R) above, with R17L, R62W counted along it
Chain of VAX1 (Homo sapiens, UniProt Q5SQQ9 86-172, K157R) (Q5SQQ9 86-172 K157R): as the sequence (Q5SQQ9 86-172) above, with K72R counted along it
Chain of VAX1 (Homo sapiens, UniProt Q5SQQ9 86-172, T142I) (Q5SQQ9 86-172 T142I): as the sequence (Q5SQQ9 86-172) above, with T57I counted along it
Chain of CRX (Homo sapiens, UniProt O43186 26-111, E42D) (O43186 26-111 E42D): as the sequence (O43186 26-111) above, with E17D counted along it
Chain of PRRX1 (Homo sapiens, UniProt P54821 80-166, F113S) (P54821 80-166 F113S): as the sequence (P54821 80-166) above, with F34S counted along it

Regarding GACTCGGC, the binding signal was 7.87 upbm affinity estimate (log intensity, higher = more binding, comparable within an allelic series) with HOXB4 [1]; 7.16 upbm affinity estimate (log intensity, higher = more binding, comparable within an allelic series) with SHOX [2]; 7.65 upbm affinity estimate (log intensity, higher = more binding, comparable within an allelic series) with HOXB4 [3]; 9.17 upbm affinity estimate (log intensity, higher = more binding, comparable within an allelic series) with NKX2-6 [4]; 7.19 upbm affinity estimate (log intensity, higher = more binding, comparable within an allelic series) with SHOX [5]; 9.23 upbm affinity estimate (log intensity, higher = more binding, comparable within an allelic series) with NKX2-6 [6].

As to AATCATTA, the binding signal is 13.2 upbm affinity estimate (log intensity, higher = more binding, comparable within an allelic series) with HOXB4 [1]; 10.5 upbm affinity estimate (log intensity, higher = more binding, comparable within an allelic series) with CRX [7]; 10.7 upbm affinity estimate (log intensity, higher = more binding, comparable within an allelic series) with HOXA4 [8]; 12.4 upbm affinity estimate (log intensity, higher = more binding, comparable within an allelic series) with HOXA2 [9]; 12.3 upbm affinity estimate (log intensity, higher = more binding, comparable within an allelic series) with HOXA4 [10]; 13.8 upbm affinity estimate (log intensity, higher = more binding, comparable within an allelic series) in the experiment with HOXB4 [3]. Moreover, the binding signal with CRX [11] is 10.3 upbm affinity estimate (log intensity, higher = more binding, comparable within an allelic series); with HOXA2 [12] it was 13.2 upbm affinity estimate (log intensity, higher = more binding, comparable within an allelic series); with HOXA4 [13] it was 13.9 upbm affinity estimate (log intensity, higher = more binding, comparable within an allelic series); with VAX1 [14], 12.7 upbm affinity estimate (log intensity, higher = more binding, comparable within an allelic series); with VAX1 [15], 12.6 upbm affinity estimate (log intensity, higher = more binding, comparable within an allelic series); with HOXA2 [16], 10.8 upbm affinity estimate (log intensity, higher = more binding, comparable within an allelic series). Moreover, the binding signal in the experiment with CRX [17] was 9.82 upbm affinity estimate (log intensity, higher = more binding, comparable within an allelic series); in the experiment with HOXA4 [18], 11.6 upbm affinity estimate (log intensity, higher = more binding, comparable within an allelic series); with HOXA2 [19], 12.1 upbm affinity estimate (log intensity, higher = more binding, comparable within an allelic series); with VAX1 [20] it was 12.4 upbm affinity estimate (log intensity, higher = more binding, comparable within an allelic series).

As for CAGGGGGC, the binding signal in the experiment with HOXB4 [1] is 7.45 upbm affinity estimate (log intensity, higher = more binding, comparable within an allelic series); with SHOX [2], 7.1 upbm affinity estimate (log intensity, higher = more binding, comparable within an allelic series); with VENTX [21] it was 7.88 upbm affinity estimate (log intensity, higher = more binding, comparable within an allelic series); in the experiment with VENTX [22], 8.14 upbm affinity estimate (log intensity, higher = more binding, comparable within an allelic series); in the experiment with VENTX [23], 7.91 upbm affinity estimate (log intensity, higher = more binding, comparable within an allelic series); with HOXA2 [9], 7.09 upbm affinity estimate (log intensity, higher = more binding, comparable within an allelic series). Moreover, the binding signal was 7.54 upbm affinity estimate (log intensity, higher = more binding, comparable within an allelic series) with HOXB4 [3]; 7.01 upbm affinity estimate (log intensity, higher = more binding, comparable within an allelic series) with SHOX [5]; 10.1 upbm affinity estimate (log intensity, higher = more binding, comparable within an allelic series) with HOXA2 [12]; 10.3 upbm affinity estimate (log intensity, higher = more binding, comparable within an allelic series) with HOXA2 [16]; 7.35 upbm affinity estimate (log intensity, higher = more binding, comparable within an allelic series) with HOXA2 [19].

As to CGGCGAGC, the binding signal with HOXB4 [1] is 7.79 upbm affinity estimate (log intensity, higher = more binding, comparable within an allelic series); with SHOX [2], 7.05 upbm affinity estimate (log intensity, higher = more binding, comparable within an allelic series); in the experiment with HOXB4 [3], 7.74 upbm affinity estimate (log intensity, higher = more binding, comparable within an allelic series); with SHOX [5], 7.11 upbm affinity estimate (log intensity, higher = more binding, comparable within an allelic series).

Turning to CAAATGGG, the binding signal in the experiment with HESX1 [24] was 7.28 upbm affinity estimate (log intensity, higher = more binding, comparable within an allelic series); in the experiment with HESX1 [25] it was 7.38 upbm affinity estimate (log intensity, higher = more binding, comparable within an allelic series); with HESX1 [26], 6.88 upbm affinity estimate (log intensity, higher = more binding, comparable within an allelic series); with HESX1 [27] it was 6.73 upbm affinity estimate (log intensity, higher = more binding, comparable within an allelic series).

AGTCATTA: the binding signal in the experiment with HOXB4 [1] is 13.1 upbm affinity estimate (log intensity, higher = more binding, comparable within an allelic series); with VENTX [21] it was 11.7 upbm affinity estimate (log intensity, higher = more binding, comparable within an allelic series); with HOXA4 [8], 10.6 upbm affinity estimate (log intensity, higher = more binding, comparable within an allelic series); with HOXA7 [28], 11.5 upbm affinity estimate (log intensity, higher = more binding, comparable within an allelic series); in the experiment with PRRX1 [29], 10.4 upbm affinity estimate (log intensity, higher = more binding, comparable within an allelic series); with VENTX [23], 11.7 upbm affinity estimate (log intensity, higher = more binding, comparable within an allelic series). The binding signal with HOXB6 [30] is 9.89 upbm affinity estimate (log intensity, higher = more binding, comparable within an allelic series); in the experiment with HOXA2 [9], 12.9 upbm affinity estimate (log intensity, higher = more binding, comparable within an allelic series); in the experiment with HOXA4 [10], 12.5 upbm affinity estimate (log intensity, higher = more binding, comparable within an allelic series); with HOXB4 [3], 13.7 upbm affinity estimate (log intensity, higher = more binding, comparable within an allelic series); with HOXA2 [12] it was 13.5 upbm affinity estimate (log intensity, higher = more binding, comparable within an allelic series); with HOXA4 [13], 13.9 upbm affinity estimate (log intensity, higher = more binding, comparable within an allelic series). The binding signal was 13.1 upbm affinity estimate (log intensity, higher = more binding, comparable within an allelic series) in the experiment with VAX1 [14]; 13 upbm affinity estimate (log intensity, higher = more binding, comparable within an allelic series) in the experiment with VAX1 [15]; 10.9 upbm affinity estimate (log intensity, higher = more binding, comparable within an allelic series) with HOXA2 [16]; 8.85 upbm affinity estimate (log intensity, higher = more binding, comparable within an allelic series) in the experiment with HOXA7 [31]; 12 upbm affinity estimate (log intensity, higher = more binding, comparable within an allelic series) in the experiment with HOXA4 [18]; 12.7 upbm affinity estimate (log intensity, higher = more binding, comparable within an allelic series) with PRRX1 [32]. Further, the binding signal is 12.7 upbm affinity estimate (log intensity, higher = more binding, comparable within an allelic series) with HOXA2 [19]; 12.9 upbm affinity estimate (log intensity, higher = more binding, comparable within an allelic series) with VAX1 [20]; 11.7 upbm affinity estimate (log intensity, higher = more binding, comparable within an allelic series) in the experiment with HOXB6 [33].

For the origin of these results see publication PMC11006913.
